# Experimental data published in PubChem BioAssay AID651739 (Broad Institute, 2012).
# In all, about 5,600 compounds went through this assay and about 4,100 (73%) were called active. Roughly 4% stayed inconclusive and do not appear here. So high a share suggests a set chosen from earlier hits. A selection follows. Values without a mark were called inactive.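 Rule for the calls: active = mean replicate inhibition above about 95% and at least 55% of replicates individually reaching it (limit read from the data); inconclusive = only one of the two criteria is met; inactive = neither criterion is met.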
# Test: T. cruzi intracellular proliferation inhibitors, confirmation, cell-based, NIH3T3 host, beta-gal parasite, luminescence, cherry-pick (AID 651739)
# Conditions: T. cruzi beta-gal in NIH3T3, GalScreen luminescence, 90 h; at 8.35 µM; active compounds read high
row,Structure (SMILES),inhibition
1,COc1ccc(S(=O)(=O)Nc2ccc3c(c2)C(=O)N([C@@H](C)CO)C[C@H](C)[C@H](CN(C)Cc2ccc(C(F)(F)F)cc2)O3)cc1,104% (active)
2,C[C@@H]1CN([C@H](C)CO)S(=O)(=O)c2ccc(C#CC3CCCC3)cc2O[C@@H]1CN(C)C(=O)Cc1ccncc1,92.6%
3,O=C(C[C@@H]1C[C@@H]2c3cc(NC(=O)c4ccc5c(c4)OCO5)ccc3O[C@@H]2[C@@H](CO)O1)NCc1ccc(Cl)cc1,106% (active)
4,COc1cccc(C#Cc2ccc([C@@H]3[C@H](C#N)N[C@H]3CO)cc2)c1,101% (active)
5,COCCNC[C@@H]1[C@H](c2ccccc2)[C@H](CO)N1c1nc(C)c(C)s1,95.7% (active)
6,COc1ccc(S(=O)(=O)N2CCCCN3[C@H](CO)[C@@H](c4ccc(C#CC(C)C)cc4)[C@H]3C2)cc1,109% (active)
7,C[C@H](CO)N1C[C@H](C)[C@@H](CN(C)C(=O)Nc2cc(F)ccc2F)Oc2cc(C#CC3CC3)ccc2S1(=O)=O,108% (active)
8,C[C@@H]1CN([C@H](C)CO)C(=O)c2cccc(NC(=O)NC3CCCCC3)c2O[C@H]1CN(C)Cc1ccc(C(F)(F)F)cc1,89.1%
9,C[C@H](CO)N1C[C@H](C)[C@@H](CN(C)C(=O)Nc2ccnc(N3CCOCC3)c2)OCc2ccccc2-c2ccccc2C1=O,100% (active)
10,C[C@@H]1CCCCO[C@@H](CN(C)C(=O)Nc2ccc(F)cc2)[C@H](C)CN([C@H](C)CO)C(=O)c2cc(NC(=O)Nc3cccc4ccccc34)ccc2O1,114% (active)
11,O=C(C1CCCC1)N1CCCCN2[C@@H](CO)[C@H](c3ccc(-c4cccc(F)c4)cc3)[C@@H]2C1,112% (active)
12,O=C(Nc1ccc2c(c1)[C@@H]1C[C@H](CC(=O)N3CCOCC3)O[C@@H](CO)[C@@H]1O2)c1ccc2c(c1)OCO2,13.5%
13,O=C(c1ccccn1)N1CC[C@@H]2[C@H]1c1cc(-c3ccccc3)ccc1N[C@@H]2CO,107% (active)
14,C[C@@H]1CCCCO[C@H](CN(C)S(=O)(=O)c2ccc(Cl)cc2)[C@H](C)CN([C@@H](C)CO)C(=O)c2cc(NS(=O)(=O)c3cccs3)ccc2O1,105% (active)
15,O=S(=O)(Cc1ccccc1)N1CCCCN2[C@@H](CO)[C@H](c3ccc(-c4ccccc4)cc3)[C@@H]2C1,97.9% (active)
16,N#C[C@@H]1[C@H](c2ccc(C#Cc3cccc(F)c3)cc2)[C@@H](CO)N1C(=O)C1CCCC1,103% (active)
17,CCCN(C)C[C@H]1Oc2cc(C#CC3CCCC3)ccc2S(=O)(=O)N([C@H](C)CO)C[C@@H]1C,105% (active)
18,C[C@@H]1CN([C@H](C)CO)S(=O)(=O)c2ccc(-c3cccc(C#N)c3)cc2O[C@@H]1CN(C)C(=O)Nc1ccccc1F,86.6%
19,C[C@H](CO)N1C[C@H](C)[C@@H](CN(C)S(=O)(=O)c2ccccc2F)Oc2ncc(C#Cc3ccccc3F)cc2C1=O,106% (active)
20,O=C(Nc1cc(F)ccc1F)N1CCCCN2[C@H](CO)[C@@H](c3ccc(-c4cncnc4)cc3)[C@H]2C1,55.4%
21,COc1cccc(S(=O)(=O)Nc2ccc3c(c2)[C@H]2C[C@H](CC(=O)NCc4ccc(Cl)cc4)O[C@H](CO)[C@H]2O3)c1,104% (active)

row,Structure (SMILES),inhibition
1,N#C[C@H]1[C@@H](c2ccc(C3=CCCCC3)cc2)[C@@H](CO)N1C(=O)NC1CCCCC1,105% (active)
2,COc1ccccc1C#Cc1ccc([C@@H]2[C@H](CO)N3CCCCN(C(=O)C4CC4)C[C@@H]23)cc1,103% (active)
3,C[C@H](CO)N1C[C@H](C)[C@H](CN(C)C(=O)C2CCCCC2)Oc2ncc(C#Cc3cccc(F)c3)cc2C1=O,102% (active)
4,O=C(C1CCC1)N1CCCCN2[C@H](CO)[C@H](c3ccc(-c4cccc(F)c4)cc3)[C@@H]2C1,109% (active)
5,COc1ccc(CN(C)C[C@H]2OCCCC[C@H](C)Oc3ccc(NC(=O)Nc4ccc5c(c4)OCO5)cc3C(=O)N([C@H](C)CO)C[C@@H]2C)cc1,100% (active)
6,CC(C)C#Cc1ccc2c(c1)O[C@H](CN(C)Cc1ccccc1)[C@H](C)CN([C@@H](C)CO)S2(=O)=O,105% (active)
7,CC(C)NC(=O)N(C)C[C@H]1OCc2cn(nn2)CCCC(=O)N([C@@H](C)CO)C[C@H]1C,2.94%
8,OC[C@@H]1[C@H](c2ccc(C#Cc3ccccc3)cc2)[C@@H]2CN(Cc3cncnc3)CCCCN12,104% (active)
9,COc1ccccc1-c1ccc2c(c1)O[C@H](CN(C)S(=O)(=O)c1ccc(C)cc1)[C@@H](C)CN([C@H](C)CO)S2(=O)=O,93.9%
10,C[C@H]1CN([C@@H](C)CO)S(=O)(=O)c2ccc(C#CC3CCCC3)cc2O[C@H]1CN(C)C(=O)Cc1ccncc1,110% (active)
11,C[C@H](CO)N1C[C@H](C)[C@H](CN(C)Cc2ccc(C(F)(F)F)cc2)Oc2ccc(NS(=O)(=O)c3ccc(Cl)cc3)cc2C1=O,106% (active)
12,O=C(CN1CCOCC1)N1CCCCN2[C@H](CO)[C@H](c3ccc(-c4ccccc4)cc3)[C@@H]2C1,73.7%
13,O=S(=O)(Cc1ccccc1)N1CCCCN2[C@@H](CO)[C@@H](c3ccc(-c4ccc(F)cc4)cc3)[C@@H]2C1,96.2% (active)
14,CNC[C@H]1OCCCC[C@@H](C)Oc2ccc(NS(C)(=O)=O)cc2C(=O)N([C@H](C)CO)C[C@H]1C,-10.3%
15,C[C@@H]1CCCCO[C@H](CN(C)Cc2ccccc2)[C@H](C)CN([C@H](C)CO)C(=O)c2cc(NS(=O)(=O)c3ccc(Cl)cc3)ccc2O1,99.5% (active)
16,C[C@H](CO)N1C[C@H](C)[C@@H](CN(C)Cc2ccncc2)Oc2cc(Br)ccc2S1(=O)=O,95.7% (active)
17,CC(C)CC#Cc1ccc2c(c1)O[C@H](CN(C)Cc1ccncc1)[C@H](C)CN([C@H](C)CO)S2(=O)=O,97.8% (active)
18,O=C(C1CC1)N1CCCCN2[C@H](CO)[C@H](c3ccc(-c4cccc(F)c4)cc3)[C@H]2C1,99.1% (active)
19,C[C@H]1CN([C@@H](C)CO)C(=O)c2cc(NC(=O)Nc3ccc4c(c3)OCO4)ccc2O[C@@H]1CN(C)Cc1ccc(Oc2ccccc2)cc1,103% (active)
20,CN1C(=O)c2cc(NC(=O)c3cnccn3)ccc2OC[C@@H]2O[C@@H](CC(=O)N[C@H]3CCN(Cc4ccccc4)C3)CC[C@H]21,71.5%
21,C[C@@H]1CN([C@@H](C)CO)C(=O)c2cc(NC(=O)Nc3cccc4ccccc34)ccc2O[C@H]1CN(C)Cc1ccc(Oc2ccccc2)cc1,103% (active)

row,Structure (SMILES),inhibition
1,C[C@H](CO)N1C[C@H](C)[C@@H](CN(C)S(=O)(=O)c2cccc(F)c2)OCc2ccccc2-c2c(n(C)c3ccccc23)C1=O,99.6% (active)
2,C[C@H]1CCCCO[C@H](CN(C)S(=O)(=O)c2ccc(Cl)cc2)[C@@H](C)CN([C@@H](C)CO)C(=O)c2cc(NC(=O)Nc3ccc4c(c3)OCO4)ccc2O1,103% (active)
3,C[C@@H]1CCCCO[C@H](CN(C)S(=O)(=O)c2ccc(F)cc2)[C@H](C)CN([C@@H](C)CO)C(=O)c2cc(NS(=O)(=O)c3ccccc3)ccc2O1,109% (active)
4,COc1ccc(S(=O)(=O)N(C)C[C@H]2Oc3c(NC(=O)Nc4cccc5ccccc45)cccc3C(=O)N([C@@H](C)CO)C[C@H]2C)cc1,98.8% (active)
5,COc1ccccc1C#Cc1ccc([C@@H]2[C@H](CO)N3CCCCN(C(=O)C4CCCC4)C[C@@H]23)cc1,99.8% (active)
6,CC(C)CC#Cc1ccc2c(c1)O[C@H](CN(C)Cc1cccnc1)[C@H](C)CN([C@@H](C)CO)S2(=O)=O,98.7% (active)
7,C/C=C/c1ccc([C@H]2[C@@H](CNC(C)C)N(c3nc(CC)cs3)[C@H]2CO)cc1,101% (active)
8,COc1ccc(C#Cc2cnc3c(c2)C(=O)N([C@@H](C)CO)C[C@H](C)[C@@H](CN(C)C(C)=O)O3)cc1,19.7%
9,C[C@@H]1CN([C@@H](C)CO)S(=O)(=O)c2ccc(/C=C/c3ccccc3)cc2O[C@H]1CN(C)Cc1ccccc1,98.5% (active)
10,C[C@@H]1CN([C@@H](C)CO)C(=O)CCCn2cc(nn2)CO[C@@H]1CN(C)S(=O)(=O)c1ccccc1F,-12.9%
11,C[C@H]1CN([C@@H](C)CO)C(=O)CCCn2cc(nn2)CO[C@H]1CN(C)C(=O)c1ccccc1,103% (active)
12,O=C(C[C@@H]1C[C@H]2c3cc(NC(=O)C4CCC4)ccc3O[C@H]2[C@@H](CO)O1)NCc1ccc2c(c1)OCO2,12.6%
13,C[C@H](CO)N1C[C@H](C)[C@H](CN(C)S(=O)(=O)c2cccc(F)c2)Oc2ncc(/C=C/c3ccccc3)cc2C1=O,102% (active)
14,C[C@@H]1CCCCO[C@H](CN(C)C(=O)Nc2cccc3ccccc23)[C@H](C)CN([C@H](C)CO)C(=O)c2cc(NS(=O)(=O)c3cccs3)ccc2O1,103% (active)
15,CC(C)NC(=O)N1[C@H](C#N)[C@H](c2ccc(C#CC3CCCCC3)cc2)[C@H]1CO,105% (active)
16,C[C@H](CO)N1C[C@H](C)[C@H](CN(C)S(=O)(=O)c2ccccc2)Oc2ncc(-c3cccc(C(F)(F)F)c3)cc2C1=O,108% (active)
17,O=S(=O)(Cc1ccccc1)N1CCCCN2[C@@H](CO)[C@H](c3ccc(-c4cccnc4)cc3)[C@@H]2C1,97.7% (active)
18,C[C@H](CO)N1C[C@H](C)[C@H](CN(C)Cc2ccc(-c3ccccc3)cc2)Oc2ccc(NC(=O)Nc3ccc(F)cc3)cc2CC1=O,110% (active)
19,Cc1ccc(S(=O)(=O)Nc2ccc3c(c2)C(=O)N([C@@H](C)CO)C[C@@H](C)[C@H](CN(C)C(=O)Nc2cccc4ccccc24)OCCCC[C@H](C)O3)cc1,97.1% (active)
20,C[C@@H]1CN([C@H](C)CO)S(=O)(=O)c2ccc(C#CC3CCCC3)cc2O[C@@H]1CN(C)Cc1cccnc1,98.8% (active)
21,C[C@@H]1CN([C@H](C)CO)S(=O)(=O)c2ccc(C#Cc3ccncc3)cc2O[C@@H]1CN(C)S(=O)(=O)c1ccc(F)cc1,70.2%
